Assay outcomes deposited in PubChem by several laboratories.
Sampled rows, rich in hits. Any-hit rate of the full collection: about 2%.
ABHD5 PLIN5 PPI: blocks binding of human ABHD5 to perilipin-5. Q00G26+Q8WTS1. Split G. princeps luciferase complementation, luminescence, 4 h. inhibition, % at 4 µM. 360,000 compounds, 0.78% hits. AID 602281;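 active means inhibition above the mean inhibition across every tested compound plus 3 SD, cut at about 22% in these data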;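 further: 0% = DMSO only wells and the 100% control is not disclosed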
Beta2AR agonist: agonists of human beta-2 adrenergic receptor inducing internalization; 340,000 compounds, 0.43% hits; P07550; response, % (test concentration not listed); Am2.2-beta2AR cells, FAP receptor internalization, flow cytometry;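 active means response above a set limit, near 3 SD of response in nonfluorescent compounds, cut at about 42% in these data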
NOD2-RIPK2 inh: NOD2-RIPK2 protein interaction inhibition | CHO BLA complementation NOD2-RIPK2, CCF4 ratio | inhibition, % at 4.98 µM | 360,000 compounds, 0.38% hits; in the data active means inhibition above about 21%;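 further: 0% = vehicle only and 100% = reference blocker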
TLR9-MyD88 inh: blocks human TLR9 binding to MyD88. Q9NR96+Q99836. CHO BLA complementation TLR9-MyD88, CCF4 FRET ratio. inhibition, % at 4.98 µM. 340,000 compounds, 0.21% hits. AID 504734;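 active means inhibition above the mean over all tested compounds plus 3 SD, cut at about 21% in these data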;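 further: 0% = DMSO only wells and 100% = clavulanate BLA inhibitor control wells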
Target sequence (Q99836 whole entry, looked up): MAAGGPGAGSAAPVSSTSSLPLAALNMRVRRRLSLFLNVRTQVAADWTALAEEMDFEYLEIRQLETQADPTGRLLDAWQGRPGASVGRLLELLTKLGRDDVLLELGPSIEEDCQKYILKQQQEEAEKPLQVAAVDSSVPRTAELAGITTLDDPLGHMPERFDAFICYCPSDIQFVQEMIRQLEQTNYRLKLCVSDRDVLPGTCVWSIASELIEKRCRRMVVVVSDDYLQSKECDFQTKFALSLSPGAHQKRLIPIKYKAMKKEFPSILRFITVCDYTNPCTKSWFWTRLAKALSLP
Target sequence (Q9NR96 whole entry, looked up): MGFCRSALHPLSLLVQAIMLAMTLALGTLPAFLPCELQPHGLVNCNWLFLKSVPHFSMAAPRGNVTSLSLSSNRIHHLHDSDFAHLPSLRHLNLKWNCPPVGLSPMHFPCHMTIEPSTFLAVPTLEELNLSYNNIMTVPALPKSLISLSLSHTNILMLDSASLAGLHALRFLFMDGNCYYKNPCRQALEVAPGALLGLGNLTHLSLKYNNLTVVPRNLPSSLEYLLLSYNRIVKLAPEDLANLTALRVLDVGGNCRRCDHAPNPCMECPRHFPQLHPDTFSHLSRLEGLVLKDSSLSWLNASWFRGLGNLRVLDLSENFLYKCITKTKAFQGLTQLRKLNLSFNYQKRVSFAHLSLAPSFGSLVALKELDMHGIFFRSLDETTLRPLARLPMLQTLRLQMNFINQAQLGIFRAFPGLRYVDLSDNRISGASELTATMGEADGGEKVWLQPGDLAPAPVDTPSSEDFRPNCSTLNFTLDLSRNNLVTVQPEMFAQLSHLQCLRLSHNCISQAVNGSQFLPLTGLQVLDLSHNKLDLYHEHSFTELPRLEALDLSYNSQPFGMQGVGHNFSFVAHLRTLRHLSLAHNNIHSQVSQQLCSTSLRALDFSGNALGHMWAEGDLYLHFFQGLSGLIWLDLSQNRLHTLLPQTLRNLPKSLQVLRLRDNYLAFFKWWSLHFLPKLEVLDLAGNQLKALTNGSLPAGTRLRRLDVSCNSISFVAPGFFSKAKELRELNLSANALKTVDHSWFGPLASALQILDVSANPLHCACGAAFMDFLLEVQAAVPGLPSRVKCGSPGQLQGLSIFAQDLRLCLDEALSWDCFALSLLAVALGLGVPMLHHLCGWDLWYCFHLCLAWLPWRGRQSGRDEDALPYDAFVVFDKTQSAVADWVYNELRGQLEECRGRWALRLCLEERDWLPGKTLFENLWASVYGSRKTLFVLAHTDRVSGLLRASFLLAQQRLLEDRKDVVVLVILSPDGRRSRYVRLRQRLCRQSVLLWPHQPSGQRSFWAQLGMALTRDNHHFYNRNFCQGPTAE
Exocytosis inh: lytic granule exocytosis inhibition. TALL-104 LAMP-1 surface exposure, flow cytometry; cells stimulated with thapsigargin and PMA. inhibition, % at 10 µM. 360,000 compounds, 0.66% hits;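 active means inhibition above about 55%, limit read from the data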
TLR4 MyD88 comp: inhibitors of human TLR4-MyD88 binding. inhibition, % at 8.4 µM. AID 861. 200,000 compounds, 0.18% hits. O00206+Q99836. HeLa CL3-4 TLR4/MyD88 BLA complementation, FRET ratio; in the data active means inhibition above about 25%;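 further: 0% = vehicle and 100% = reference inhibitor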
Numbers without * were called inactive; ? = inconclusive; . = no result given.

SMILES | ABHD5 PLIN5 PPI | Beta2AR agonist | NOD2-RIPK2 inh | TLR9-MyD88 inh | Exocytosis inh | TLR4 MyD88 comp
O=C(N=Nc1c(O)[nH]c2ccc(Cl)cc12)c1cc(-c2cccs2)nc2ccccc12 | 2 | 47* | -12 | -6 | -4 | -3
CC(C)(C)c1nn(-c2ccccc2)c2[nH]c(=O)c(C=O)cc12 | 5 | 55* | 3 | -4 | 62* | .
CC1=CN2C(=N)/C(=C/c3ccc([N+](=O)[O-])o3)C(=O)N=C2S1 | 6 | -497 | 3 | -1 | 80* | 6
Cc1ccc(S(=O)(=O)NCCN2CCOCC2)c(C)c1 | 2 | -3 | 0 | -10 | 5 | .
CCNC(=O)N(C)C[C@H]1N[C@@](Cc2ccccc2)(C(=O)OC)[C@H]2C(=O)N(C)C(=O)[C@@H]12 | 6 | 4 | -8 | -2 | 2 | .
CCn1c(SCC(=O)Nc2ccc3c(c2)c2ccccc2n3CC)nnc1-c1ccco1 | 46* | 7 | -3 | 3 | 2 | 12
CCCCn1nnnc1C(c1cc2ccccc2o1)N(Cc1ccccc1)Cc1ccccc1 (configuration not stated) | -3 | . | -1 | . | 3 | .
c1cnc2c(SCc3ccc(-c4nnco4)cc3)cccc2c1 | -6 | 30 | 3 | -1 | 69* | 5
CC(C)Nc1ncnc2c1ncn2[C@H]1CN(Cc2cccs2)C[C@@H](CO)O1 | 2 | . | -11 | . | -7 | .
COc1cccc(S(=O)(=O)N(C)C[C@H]2Oc3ncc(Br)cc3C(=O)N([C@@H](C)CO)C[C@@H]2C)c1 | 1 | . | -1 | -10 | 4 | .
CC(=O)c1ccc(NC(=O)Cn2cnc(S(=O)(=O)N3CCC(C)CC3)c2)cc1 | -3 | -5 | -5 | 3 | -11 | .
O=C(/C=C/c1ccccc1)N1CCC[C@H]1CO | 7 | 0 | -3 | 7 | -5 | -4
CCC(=O)OCCNc1cc(SCCC(=O)OC)c2nonc2c1[N+](=O)[O-] | -14 | 77* | -9 | -5 | 2 | -2
Cc1ccc(NC(=O)CN2C(=O)N/C(=C/c3ccc(C)s3)C2=O)cc1 | -1 | -5 | 1 | 4 | -2 | 7
Cn1c(=O)c2ccccc2n2c(CCl)nnc12 | 23* | 9 | -2 | -2 | -7 | .
Cc1ccc(OCCn2cc(C#N)c3ccccc32)cc1 | 1 | 6 | -9 | -1 | 68* | -4
O=Cc1cccc(OCc2cccc3ccccc23)c1 | -4 | 71* | 14 | 3 | 54 | .
O=C(O)c1ccc(NC(=O)c2cccc(S(=O)(=O)Nc3ccc(C(=O)O)cc3)c2)cc1 | 1 | 5 | -2 | 4 | -1 | .
CC(C)C[C@H]1CN(CCCC[C@@H]2CNC(=O)C(=O)N2CCc2ccccc2)C(=O)C(=O)N1CCC1CCCCC1 | 6 | . | -8 | . | -5 | .
C[N+](C)=C1SCC(C)(/C=N/O)S1 (configuration not stated) | -16 | -9 | 0 | -10 | 108* | .
COc1ccc(C(=O)/C=C/C(=O)N(Cc2ccccc2OC)C(C(=O)NC2CCCCC2)c2ccncc2)c(O)c1 (configuration not stated) | 1 | 1 | 3 | -6 | ? | -25
C#CCOCCOCCOCCNc1nc(N2CCN(C(=O)[C@H]([C@@H](C)O)n3cc(CCCCN)nn3)CC2)nc(N2CCN(C(=O)[C@H](CCCCN)n3cc(CCC(=O)O)nn3)CC2)n1 | 3 | 4 | -15 | -4 | -1 | .
CCNC(=O)C1(C)CCN(C(=O)c2ccc(C#N)cc2)C1 (configuration not stated) | 2 | . | -1 | . | 12 | .
C=CCNc1nnc(SC2CC(=O)N(c3ccc(OCCC)cc3)C2=O)s1 (configuration not stated) | 10 | 7 | -3 | -5 | 66* | 0
C=CCC[C@H](Cc1ccc(F)cc1)C(=O)OC[C@H](Cc1c[nH]c2ccccc12)NC(=O)[C@H](CC=C)CC(=O)N(CCO)Cc1ccccc1 | -13 | 9 | -11 | 4 | 59* | .
SMILES | ABHD5 PLIN5 PPI | Beta2AR agonist | NOD2-RIPK2 inh | TLR9-MyD88 inh | Exocytosis inh | TLR4 MyD88 comp
CC(C)NC(=O)C1Cc2c(-c3ccc(Cl)cc3)ccnc2O1 (configuration not stated) | 1 | . | 0 | . | -3 | .
CC(C)(C)c1ccc(C2=CC(c3ccccc3)n3ncnc3N2)cc1 (configuration not stated) | 0 | -3 | -5 | -3 | -5 | .
C#CCOCCOCCOCCNc1nc(N2CCN(C(=O)C([C@@H](C)CC)n3cc(C(N)CC(C)C)nn3)CC2)nc(N2CCN(C(=O)[C@H](CCC(=O)O)n3cc(C(N)CC(C)C)nn3)CC2)n1 (some centres not stated) | -9 | 10 | -3 | -5 | 76* | 0
COc1cccc(/C=N/N2CCN(c3ccncc3S(=O)(=O)N3CCCCC3)CC2)c1 | -8 | 75* | -7 | -15 | -4 | -3
O=[N+]([O-])c1ccc(N=Nc2c(Cl)cc(O)cc2Cl)cc1 | 3 | 55* | 8 | -10 | 79* | .
Cc1ccc(S(=O)c2ccc([N+](=O)[O-])c3nonc23)cc1 (configuration not stated) | 13 | . | -3 | 0 | 101* | .
COc1cccc(CNC[C@H]2O[C@@H](n3ccc(N)nc3=O)[C@H](O)[C@@H]2O)c1OCc1ccc(F)cc1Cl | 2 | . | 1 | 12 | 0 | .
CCOc1ccc(CNCCc2ccc(S(N)(=O)=O)cc2)cc1 | 4 | -6 | 1 | -13 | 7 | -2
CC(CCC(C)C(C)(C)C)[C@@H]1CC[C@H]2C3C[C@H](OS(O)(=S)=S)[C@H]4C[C@H](OS(O)(=S)=S)[C@@H](OS(O)(=S)=S)C[C@]4(C)[C@H]3CC[C@]12C (some centres not stated) (tested in a mixture with another compound) | 5 | 30 | 24* | 2 | 8 | .
C=CC(=O)Nc1cccc(CN2C(=O)N(c3cc(OC)cc(OC)c3)Cc3cnc(NCCCCN(CC)CC)nc32)c1 | . | 13 | . | 5 | . | .
O=C(/C=C/c1ccccc1F)c1ccoc1 | 31* | 0 | -11 | 5 | 1 | -10
CC1=NN(c2ccccc2)C(=O)/C1=C\C=C\c1ccccc1 | 22* | 35 | -15 | . | 4 | .
CC(C)[C@@H](NC(=O)OC(C)(C)C)c1cc(C(=O)c2c(-c3ccccc3)[nH]c3ccccc23)c(N)s1 | 18 | . | -10 | . | 7 | .
COc1cccc(/C=C2\SC(=S)NC2=O)c1OS(=O)(=O)c1ccc(NC(C)=O)cc1 | -3 | 77* | -8 | 4 | -12 | -1
COc1cccc(N=Cc2nc(-c3ccccc3)oc2OC(C)=O)c1 | -1 | -5 | 1 | 0 | 64* | .
Cc1nc(-c2ccc(F)cc2)c(CC(=O)N(C)CC(=O)Nc2ccc(Br)cc2C)s1 | 0 | 0 | -11 | 1 | -4 | .
O=C(/C=C/c1ccccc1)c1ccccn1 | 23* | 4 | 6 | 1 | -2 | 3
O=C(CC(Nc1ccc(Cl)cc1)C(=O)O)c1ccccc1 (configuration not stated) | 22* | 12 | -1 | -3 | 1 | 0
